The values that follow come from ChEMBL document CHEMBL1157539, “Thousands of chemical starting points for antimalarial lead identification” (Nature, 2010).

Holding throughout (assay type): functional
Experiment [1] concerns Plasmodium falciparum. The experiment can be described thus: GSK_TCMDC: Inhibition of Plasmodium falciparum 3D7 in whole red blood cells, using parasite LDH activity as an index of growth. Test compounds present at 2uM.
Experiment [2] deals with Plasmodium falciparum. In words: GSK_TCMDC: Inhibition of Plasmodium falciparum Dd2 in whole red blood cells, using parasite LDH activity as an index of growth. Test compounds present at 2uM.
In the next experiment the test system is HepG2. The experiment can be described thus: GSK_TCMDC: Percent inhibition of human HepG2 cell line. Test compounds present at 10uM.

What is called Inhibition is how much of the control response was suppressed. A low value points to a response near the control. Take `CS(=O)(=O)c1cccc(-c2cnc(N)c3cc(-c4ccc5c(c4)OCO5)ccc23)c1.O=CO`: the Inhibition was 91% in the experiment with Plasmodium falciparum [1], 23% in the experiment with Plasmodium falciparum [2] and 37% in the experiment on HepG2.
Take `CC(C)n1ncc2c(C(=O)N3CCCc4ccccc43)cc(-c3ccccc3)nc21`: the Inhibition was determined as 100% with Plasmodium falciparum [1], 82% with Plasmodium falciparum [2] and 5% with HepG2.
Take `COc1cc(F)c2ncc(Cl)c(CCN3CCC(NCc4ccc5c(c4)NC(=O)CO5)CC3)c2c1.Cl`: the Inhibition in the experiment with Plasmodium falciparum [1] was 95%; in the experiment on Plasmodium falciparum [2], 79%; in the experiment on HepG2, 32%.
As for `COCCCC1C(=O)OC2CCCC21` (stereo not given), the Inhibition in the experiment on Plasmodium falciparum [1] came to 93%; in the experiment with Plasmodium falciparum [2], 85%; with HepG2, 0%.
With `COc1cc(Nc2nccc(N3CCC(NC(=O)Nc4cccc(C(C)=O)c4)C3)n2)cc(OC)c1OC` (stereo not given), the figures for the Inhibition in the experiment on Plasmodium falciparum [1], in the experiment on Plasmodium falciparum [2] and in the experiment on HepG2 were 91%, 34% and 8%, respectively.
For `O=C(NC(CCCN1CCC2(CC1)OCc1ccccc12)c1ccc(Cl)c(Cl)c1)c1cc(C(F)(F)F)cc(C(F)(F)F)c1` (stereo not given), the Inhibition in the experiment with Plasmodium falciparum [1] is 100%; in the experiment on Plasmodium falciparum [2], 99%; in the experiment with HepG2, 55%.
Consider `COc1ccc2nccc([C@@H](O)CN3CCC(NCCOc4ccc(F)cc4Cl)CC3)c2c1.O=C(O)C(=O)O`, for which the Inhibition in the experiment on Plasmodium falciparum [1] is reported as 99%; in the experiment on Plasmodium falciparum [2], 85%; with HepG2, 1%.
Turning to `CCn1ccc2c(N3CCCC3=O)cc(C(=O)N[C@@H](Cc3ccccc3)[C@H](O)CNCc3cccc(OC)c3)cc21`, the Inhibition amounted to 94% in the experiment with Plasmodium falciparum [1], 92% in the experiment on Plasmodium falciparum [2] and 4% in the experiment on HepG2.
The corresponding values for `O=C(O)C(F)(F)F.c1ccc(CCNCc2ccc(-c3cccc(-c4nc5ccccc5[nH]4)c3)cc2)nc1` are 100%, 87% and 36%.
On to `CCCCCCCN1CC[C@@H](C[C@H](N)Cc2ccnc3ccc(OC)cc23)[C@@H](CC)C1.O=C(O)C(=O)O`, for which the Inhibition was found to be 91% in the experiment with Plasmodium falciparum [1], 51% in the experiment on Plasmodium falciparum [2] and 33% in the experiment on HepG2.
